Assay results: PubChem BioAssay
Measured potencies and affinities stand elsewhere. Calls of active or inactive are those of the source. No cut-off is given here; in the data, nearly all actives have IC50 up to about 0.91 µM.

target: Calcium-dependent protein kinase 4 (Plasmodium falciparum (isolate 3D7)) (UniProt Q8IBS5); test: PfCDPK4 kinase inhibitors, biochemical, TCAMS library (AID 1159588); conditions: recombinant PfCDPK4, Kinase-Glo ATP depletion luminescence
Sequence (Q8IBS5 whole entry, looked up): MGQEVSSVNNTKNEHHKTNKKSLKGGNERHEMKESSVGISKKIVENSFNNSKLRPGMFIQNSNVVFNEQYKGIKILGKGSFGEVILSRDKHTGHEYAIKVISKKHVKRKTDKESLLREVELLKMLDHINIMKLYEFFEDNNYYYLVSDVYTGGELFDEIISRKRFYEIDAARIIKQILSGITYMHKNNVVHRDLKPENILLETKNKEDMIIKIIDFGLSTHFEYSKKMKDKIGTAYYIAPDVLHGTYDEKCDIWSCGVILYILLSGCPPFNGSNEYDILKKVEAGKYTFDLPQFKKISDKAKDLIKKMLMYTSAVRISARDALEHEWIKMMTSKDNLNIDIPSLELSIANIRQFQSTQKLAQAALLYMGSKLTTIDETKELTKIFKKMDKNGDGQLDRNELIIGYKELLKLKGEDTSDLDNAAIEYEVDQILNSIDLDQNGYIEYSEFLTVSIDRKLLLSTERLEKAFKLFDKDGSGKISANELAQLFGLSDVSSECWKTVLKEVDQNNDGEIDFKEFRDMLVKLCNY

| SMILES | outcome |
| --- | --- |
| COc1ccc2nccc(N3CCC(SCCNS(=O)(=O)c4ccc5c(c4)OCCO5)C3)c2n1 (stereo not given) | inactive |
| CCc1c(CCNCCCCCCNCCc2ccc([N+](=O)[O-])cc2)ccc(OC)c1OC | inactive |
| CCOC(=O)c1cnc2c(OC)cc(OC)c(Cl)c2c1Nc1ccccc1 | inactive |
| O=C(Nc1ccc(Cl)cc1)Nc1cccc(CCNCc2ccccc2)c1 | inactive |
| Nc1nc2c(ncn2OC[C@H]2COP(=O)(O)CO2)c(=O)[nH]1 | inactive |
| Fc1ccc(Nc2ccnc3cc(-c4cccc(CN5CCCCC5)c4)ccc23)c(Cl)c1 | inactive |
| COc1ccc(NC(=O)[C@H](CC(C)C)Nc2cc(C)nc(NCCc3cccs3)n2)cc1 | inactive |
| NC(=O)c1cccc(CNC(=O)NC[C@H]2CN(Cc3ccc(Cl)c(Cl)c3)CCO2)c1 | inactive |
| O=C(NC1CC1)c1ccc2cc(C(=O)N3Cc4ccccc4C(c4ccccc4)C3)ccc2c1 (stereo not given) | inactive |
| O=C(Nc1ccc(OC2CCN(Cc3ccc(F)cc3)CC2)c(Cl)c1)c1ccsc1 | inactive |
| CN(C)Cc1cc(Nc2ccnc3cc(Cl)ccc23)ccc1O | inactive |
| O=C(Cc1ccc(NC(=O)c2ccc(O)c(-c3ccc(Cl)c(Cl)c3)c2)cc1)NCc1cccc(C(F)(F)F)c1 | inactive |
| COc1ccc(CNC2CCN(C)CC2)cc1-c1ccc(S(=O)(=O)NCc2ccccc2)cc1 | inactive |
| CC(C)=CCc1c(-c2ccc(O)cc2O)oc2c3c(cc(O)c2c1=O)OC(C)(C)C=C3 | inactive |
| COc1ccc2ncc(F)c(NC(=O)C3CCC(NCc4cc5cc(F)cc(F)c5[nH]4)CC3)c2n1 (stereo not given) | inactive |
| O=C(NCc1cccs1)[C@H](Cc1ccccc1)Nc1ccnc(NCCc2ccc(F)cc2)n1 | inactive |
| CCc1ccc(NC(=O)c2ccc(CN3CCCN(CC4CCCCC4)CC3)cc2)cc1 | inactive |
| O=C(NCc1ccc(F)cc1)Nc1ccc(-c2cccc(-c3nc4ccc(C(F)(F)F)cc4[nH]3)c2)cc1 | inactive |
| Cc1nc2ccc(NC(=O)c3cc(S(=O)(=O)N(C)C)ccc3Cl)cc2s1 | inactive |
| Cc1cc(N[C@@H](Cc2ccccc2)C(=O)NCCOc2ccccc2)nc(NCCc2ccc(F)cc2)n1 | inactive |

| SMILES | outcome |
| --- | --- |
| COc1c(C(=O)NC2CCN(Cc3ccccc3)C2)cnc2ccccc12 (stereo not given) | inactive |
| O=C(c1cccc(-c2cccc(-c3nc4ccccc4[nH]3)c2)c1)N1CCCCC1CN1CCC(O)C1 (stereo not given) | inactive |
| Cc1cc(F)ccc1Nc1nc(N(C)c2ccccc2)c2cccc(OCCO)c2n1 | inactive |
| CCC(C)(C)n1c(C)cc2c3c(N)nc(N)nc3ccc21 | inactive |
| Nc1cccc(CNCc2ccc(-c3cccc(-c4nc5ccc(F)cc5[nH]4)c3)cc2)c1 | inactive |
| CN(C)Cc1c(O)ccc2[nH]c(-c3ccc(F)cc3F)nc12 | inactive |
| CO/C(=C/C=C/c1cc2cc(Cl)c(Cl)cc2[nH]1)C(=O)NC1CC(C)(C)N(C)C(C)(C)C1 | inactive |
| O=C(Nc1cccc(Cl)c1Cl)N1CCc2cc3nccc(N4CCN5CCC[C@H]5C4)c3cc21 | inactive |
| N#Cc1ccc(N(CCOC(=O)c2ccc(Br)s2)Cc2ccccc2C(F)(F)F)cc1C(F)(F)F | inactive |
| Clc1cc(Nc2ncnc3sc(C#Cc4ncc[nH]4)cc23)ccc1OCc1ccccn1 | inactive |
| COc1ccc2nccc([C@@H](O)CN3CCC(NCCOc4ccccc4C(F)(F)F)CC3)c2c1 | inactive |
| Cc1onc(-c2ccccc2Cl)c1C(=O)Nc1cc(Cl)c(Cl)cc1Cl | inactive |
| COc1ccc(C(=O)Nc2ccc3nc(N4CCCCC4)cc(C)c3c2)cc1[N+](=O)[O-] | inactive |
| CCCCCCNc1cc(C)nc2ccc(OC)cc12 | inactive |
| COc1ccc(CN2CCCN(Cc3cccc(NC(=O)c4ccc(Cl)c(Cl)c4)c3)CC2)cc1 | inactive |
| CC1=C(C(=O)OCCOCc2ccccc2)C(c2ccccc2C(F)(F)F)C(C(=O)OCCOCc2ccccc2)=C(C)N1 | inactive |
| CCOC(=O)c1ccc(N=C2SC(=Cc3cc(Br)ccc3O)C(=O)N2C)cc1 | inactive |
| O=S(=O)(Nc1cccc(CCN2CCCCC2CCN2CCCC2)c1)c1ccc(Oc2ccccc2)cc1 (stereo not given) | inactive |
| O=C(NCc1ccc(Cl)c(Cl)c1)[C@H]1CNCCN1C(=O)c1ccccc1 | inactive |
| N#Cc1cccc(NC(=O)Nc2cccc(-c3cccc(-c4nc5ccc(C(F)(F)F)cc5[nH]4)c3)c2)c1 | inactive |
